Test in all cases: NCI-60 one-dose screen, 48 h (100 = growth as untreated, 0 = no growth, -100 = all killed)
The test system of one test is EKVX NSCLC. The following applies: 10 µM.
In the next test the test system is SN12C renal. The following applies: 10 µM.
A further test concerns UO-31 renal. The following applies: 10 µM.
A further test concerns TK-10 renal.
A further test deals with ACHN renal. The conditions noted are these: 10 µM.
The next test relates to CAKI-1 renal. The conditions noted are these: 10 µM.
The next test has as its system A498 renal. The following applies: 10 µM.
In a further test the test system is CCRF-CEM leukemia. The conditions noted are these: 10 µM.
The test system of another test is MOLT-4 leukemia. The following applies: 10 µM.
The test system of another test is SK-MEL-2 melanoma. The conditions noted are these: 10 µM.

“And” between values parts separate entries of the source, which are not always exact repeats. Equal entries are not always repeated. This is part of a sample that, as a whole, favours compounds with a hit. Of some 83,000 tested, about 20% had one in any assay.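 How to read the values: 0–100, growth inhibition (40 = 60% inhibited); 0, no net growth; -100 to 0, cell death (-40 = 40% of starting cells died; -100 = all dead).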 The source made the active and inactive calls. How the source made its calls: active means growth percent below 10; inactive means the rest. Where a SMILES comes first, the peptide text is derived from it. [ ]: non-standard residue; d: D form. ξ: configuration not given here. ξV = CC(C)C(N)C(=O)O

For the compound `O=C(C(=Cc1ccccc1)C(=O)c1ccccc1)c1ccccc1`, the growth in the test on EKVX NSCLC is 79.2% (inactive) and 103% (inactive); in the test with SN12C renal it was 78.6% (inactive) and 82.7% (inactive); with UO-31 renal it was 60.9% (inactive) and 87.8% (inactive); in the test on TK-10 renal (10 µM) it was 124% (inactive) and 87.7% (inactive); in the test with ACHN renal, 62.3% (inactive) and 85.8% (inactive); with CAKI-1 renal, 84.5% (inactive) and 86.8% (inactive). Further, the growth with A498 renal is 72.2% (inactive) and 88.6% (inactive); with CCRF-CEM leukemia it was 10.8% (inactive) and 81.8% (inactive); in the test on MOLT-4 leukemia, 10.6% (inactive) and 85.4% (inactive).

Turning to `Clc1cc(Cl)c(Cl)nn1`, the growth in the test with EKVX NSCLC is 115% (inactive); in the test with SN12C renal it was 98% (inactive); with UO-31 renal, 106% (inactive); in the test on TK-10 renal (10 µM), 146% (inactive); with ACHN renal, 113% (inactive); in the test on CAKI-1 renal it was 109% (inactive). Further, the growth was 109% (inactive) in the test with A498 renal and 88.7% (inactive) with CCRF-CEM leukemia.

In the case of `NC1=C(Cl)C(=O)c2ccccc2C1=O`, the growth is 107% (inactive) with EKVX NSCLC; 62.5% (inactive) in the test with SN12C renal; 84.3% (inactive) with UO-31 renal; 120% (inactive) in the test with TK-10 renal (10 µM); 76.8% (inactive) with ACHN renal; 89.5% (inactive) in the test on CAKI-1 renal. Further, the growth was 104% (inactive) in the test on A498 renal, 46% (inactive) in the test with CCRF-CEM leukemia and 56.1% (inactive) in the test on MOLT-4 leukemia.

Turning to `OCC(O)C(O)C(O)C(/C=N/Nc1ccccc1)=N/Nc1ccccc1` (stereo not given), the growth was 121% (inactive) in the test on SK-MEL-2 melanoma; 95.9% (inactive) in the test with SN12C renal; 61.1% (inactive) with UO-31 renal; 91.8% (inactive) in the test on TK-10 renal (10 µM); 67.5% (inactive) in the test with ACHN renal; 78% (inactive) in the test on CAKI-1 renal. In addition, the results for the growth in the test on A498 renal, with CCRF-CEM leukemia and with MOLT-4 leukemia were 43.9% (inactive), 75.4% (inactive) and 101% (inactive), respectively.

Take `Nc1ccc2cc3ccc(N)cc3nc2c1`: the growth in the test on EKVX NSCLC is 88.3% (inactive) and 25.2% (inactive); with SN12C renal, 86.2% (inactive) and 9.16% (active); in the test on UO-31 renal, 86.3% (inactive) and -14.7% (active); in the test with TK-10 renal (10 µM), 120% (inactive) and 25.8% (inactive); in the test on ACHN renal, 108% (inactive) and 1.69% (active); in the test with CAKI-1 renal, 87.8% (inactive) and 4.44% (active). The growth in the test with A498 renal is 85.6% (inactive) and 1.64% (active); in the test with CCRF-CEM leukemia, 6.51% (active); in the test on MOLT-4 leukemia, 90% (inactive) and 8.01% (active).

Regarding `COc1cccc2c1C(=O)c1c(O)c3c(c(O)c1C2=O)C[C@@](O)(C(C)=O)C[C@@H]3OC1CC(N)C(O)C(C)O1` (stereo not given in full), the growth in the test on SK-MEL-2 melanoma was -38.6% (active); with EKVX NSCLC it was -3.48% (active); in the test on SN12C renal it was 8.87% (active); with UO-31 renal, 11.3% (inactive); in the test on TK-10 renal (10 µM), 18.5% (inactive); in the test with TK-10 renal (50 µM), -97.7% (active) and -90.9% (active). Besides, the growth in the test with ACHN renal is 0.546% (active); with CAKI-1 renal, -31.1% (active); in the test with A498 renal, -71.7% (active); with CCRF-CEM leukemia, -24.1% (active); in the test with MOLT-4 leukemia, -26.1% (active).

For `N=S(c1ccccc1[N+](=O)[O-])c1ccccc1[N+](=O)[O-]`, the growth is 85.8% (inactive) in the test on EKVX NSCLC; 84.9% (inactive) in the test with SN12C renal; 5.99% (active) in the test on UO-31 renal; 22.4% (inactive) in the test with TK-10 renal (10 µM); 2.38% (active) in the test with ACHN renal; 85.5% (inactive) with CAKI-1 renal. Further, the growth was 107% (inactive) in the test with A498 renal, 7.69% (active) in the test on CCRF-CEM leukemia and 98.9% (inactive) with MOLT-4 leukemia.

For the compound `OCC1OC(n2cnc3c(=S)nc[nH]c32)C(O)C1O` (stereo not given), the growth was 106% (inactive) and 119% (inactive) in the test with EKVX NSCLC; 95.1% (inactive) and 82.5% (inactive) in the test with SN12C renal; 93.9% (inactive) and 50.5% (inactive) in the test with UO-31 renal; 97.9% (inactive) and 40.7% (inactive) in the test on TK-10 renal (10 µM); 103% (inactive) and 32.9% (inactive) with ACHN renal; 104% (inactive) and 18% (inactive) in the test on CAKI-1 renal. Also, the growth was 105% (inactive) and 119% (inactive) in the test with A498 renal; 107% (inactive) and 32.7% (inactive) in the test on CCRF-CEM leukemia; 120% (inactive) and 35.7% (inactive) with MOLT-4 leukemia.

As to `O=C(/C=C/c1cccnc1)c1ccccc1`, the growth is 94.2% (inactive) in the test with SK-MEL-2 melanoma; 103% (inactive) in the test on EKVX NSCLC; 100% (inactive) with SN12C renal; 84.1% (inactive) in the test on UO-31 renal; 93.9% (inactive) with TK-10 renal (10 µM); 79.8% (inactive) in the test with ACHN renal. The growth in the test with A498 renal was 89.7% (inactive); in the test on CCRF-CEM leukemia, 41.3% (inactive); in the test on MOLT-4 leukemia, 82.3% (inactive).

Consider `CC(C)C(NC(=O)CN)C(=O)O` (stereo not given) (H-Gly-[ξV]-OH), for which the growth was 108% (inactive) and 109% (inactive) with SK-MEL-2 melanoma; 102% (inactive) and 103% (inactive) in the test on EKVX NSCLC; 104% (inactive) and 100% (inactive) in the test on SN12C renal; 84% (inactive) with UO-31 renal; 103% (inactive) and 93.9% (inactive) in the test on TK-10 renal (10 µM); 102% (inactive) and 109% (inactive) in the test with ACHN renal. In addition, the growth with CAKI-1 renal is 96.4% (inactive) and 97.1% (inactive); with A498 renal, 102% (inactive) and 99.9% (inactive); with CCRF-CEM leukemia, 91.9% (inactive) and 96% (inactive); in the test with MOLT-4 leukemia, 79.2% (inactive) and 101% (inactive).

Consider `CCN1/C(=C/C=C/C=C/c2sc3ccccc3[n+]2CC)Sc2ccccc21`, for which the growth is -31.9% (active) in the test with EKVX NSCLC; -20.7% (active) with SN12C renal; -35.3% (active) in the test on UO-31 renal; -6.28% (active) in the test on TK-10 renal (10 µM); -45.6% (active) in the test with ACHN renal; -0.841% (active) in the test with CAKI-1 renal. The growth is 9.48% (active) in the test on A498 renal, 8.96% (active) with CCRF-CEM leukemia and -31.7% (active) with MOLT-4 leukemia.

With `NC(=O)SCC(=O)NNc1ccccc1`, the growth with EKVX NSCLC is 99.4% (inactive); in the test with SN12C renal, 94.9% (inactive); in the test on UO-31 renal, 78.9% (inactive); in the test with TK-10 renal (10 µM) it was 95.5% (inactive); in the test on ACHN renal, 81.1% (inactive); in the test with CAKI-1 renal it was 92.8% (inactive). Besides, the growth with A498 renal was 93.7% (inactive); with CCRF-CEM leukemia, 90.4% (inactive); with MOLT-4 leukemia, 111% (inactive).

The values are drawn from PubChem BioAssay (NCI).
